We go through eight compounds from PubChem BioAssay (NCI).

Among the test systems are HCT-15 colon; HT29 colon; SNB-75 CNS; SNB-19 CNS; U251 CNS; PC-3 prostate; SK-MEL-5 melanoma; UACC-62 melanoma; LOX IMVI melanoma; SK-MEL-28 melanoma; SK-MEL-2 melanoma; EKVX NSCLC; SN12C renal; UO-31 renal; TK-10 renal; ACHN renal; CAKI-1 renal; A498 renal; CCRF-CEM leukemia; MOLT-4 leukemia.
Test in all cases: NCI-60 one-dose screen, 48 h (100 = growth as untreated, 0 = no growth, -100 = all killed)
Holding throughout (conditions): 10 µM unless noted

About 83,000 compounds went through this panel and 20% of them were active in at least one assay; those are over-represented in the sample as a whole.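 Compound tested at a single concentration for 48 hours in 96-well plates; a percent growth value below 10 was scored as active.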 A number with no mark means an inactive call. Active and inactive are the calls of the source.

As for `CCOC(=O)C1=C(CCl)N(C)C(=O)NC1c1ccc2c(c1)OCO2` (stereo not given), the growth was 34.4% in the assay with HCT-15 colon; 38.7% in the assay with HT29 colon; 28.8% in the assay with SNB-75 CNS; 84.5% in the assay with SNB-19 CNS; 68% in the assay with U251 CNS; 36.8% in the assay on PC-3 prostate. For the same compound, the growth in the assay with SK-MEL-5 melanoma is 81.9%; in the assay on UACC-62 melanoma it was 73.2%; in the assay with LOX IMVI melanoma, 40.9%; in the assay with SK-MEL-28 melanoma, 79%; in the assay with SK-MEL-2 melanoma, 58.8%; in the assay with EKVX NSCLC it was 71.9%. The growth was 58.6% in the assay with SN12C renal; 69.5% in the assay on UO-31 renal; 45.2% in the assay with TK-10 renal; 49.5% with ACHN renal; 36.7% in the assay with CAKI-1 renal; 55.8% with A498 renal. Besides, the results for the growth in the assay on CCRF-CEM leukemia and in the assay with MOLT-4 leukemia were 12% and 53.2%, respectively.

In the case of `O=c1cc(CNc2cc(F)cc(F)c2)c2ccc(I)cc2[nH]1`, the growth is 32.1% in the assay with HCT-15 colon; 8.99% (active) in the assay on HT29 colon; -9.56% (active) with SNB-75 CNS; 49.8% in the assay on SNB-19 CNS; 31.8% in the assay with U251 CNS; 26.7% in the assay with PC-3 prostate. Further, the growth was 18.5% in the assay on SK-MEL-5 melanoma; 36.7% in the assay with UACC-62 melanoma; 41% with LOX IMVI melanoma; 64% in the assay with SK-MEL-28 melanoma; 39.2% in the assay on SK-MEL-2 melanoma; 44% with EKVX NSCLC. Also, the growth in the assay with SN12C renal was 51.7%; with UO-31 renal, 39.7%; with TK-10 renal, 53.3%; in the assay on ACHN renal, 36.3%; in the assay on CAKI-1 renal, 26.6%; in the assay on A498 renal, 3.87% (active). The growth with CCRF-CEM leukemia was 14.8%; in the assay with MOLT-4 leukemia, 28.1%.

`N=C(N)c1ccc(OCCSCCOc2ccc(C(=N)N)cc2)cc1`: the growth in the assay with HCT-15 colon is 85.1%; in the assay with HT29 colon it was 85.4%; with SNB-75 CNS it was 71.2%; with SNB-19 CNS, 56.7%; in the assay with U251 CNS, 48%; in the assay with PC-3 prostate it was 90.6%. Moreover, the growth in the assay with SK-MEL-5 melanoma was 41.4%; in the assay with UACC-62 melanoma, 67.4%; in the assay with LOX IMVI melanoma, 90.5%; in the assay with SK-MEL-28 melanoma, 92.2%; in the assay with SK-MEL-2 melanoma, 82.5%; in the assay with EKVX NSCLC, 56.6%. Further, the growth with SN12C renal is 37.4%; with UO-31 renal, 70.7%; in the assay on TK-10 renal it was 60.8%; in the assay with ACHN renal it was 74.3%; in the assay with CAKI-1 renal, 51.7%; in the assay with A498 renal, 51.7%. Besides, the growth was 97.6% with CCRF-CEM leukemia and 93.4% with MOLT-4 leukemia.

Turning to `COC(=O)[C@@]1(C)CC[C@]2(C)CC[C@]3(C)C4=CC=C5C(=CC(=O)C(O)=C5C)[C@]4(C)[C@@H](O)C[C@@]3(C)[C@@H]2C1`, the growth in the assay with HCT-15 colon is 1.43% (active); in the assay on HT29 colon, 31.1%; in the assay on SNB-75 CNS, 70.5%; with SNB-19 CNS it was 22.9%; in the assay with U251 CNS, -10.1% (active); in the assay with PC-3 prostate it was 29.1%. The growth in the assay with SK-MEL-5 melanoma is 60.7%; with UACC-62 melanoma, 29.6%; in the assay with LOX IMVI melanoma, -56.3% (active); in the assay with SK-MEL-28 melanoma, -17.8% (active); in the assay on SK-MEL-2 melanoma, 43.5%; with EKVX NSCLC, 51%. Besides, the growth in the assay on SN12C renal was 9.92% (active); in the assay on UO-31 renal it was -56.6% (active); with TK-10 renal, 18.4%; in the assay with ACHN renal it was -49.9% (active); with CAKI-1 renal, 9.58% (active); in the assay on A498 renal, 101%. In addition, the growth in the assay on CCRF-CEM leukemia was -2.39% (active); with MOLT-4 leukemia, -20% (active).

Regarding `O=C1CCCC1[n+]1ccccc1` (stereo not given), the growth was 97.1% with HCT-15 colon; 61.4% with HT29 colon; 86.3% in the assay with SNB-75 CNS; 103% in the assay with SNB-19 CNS; 84.4% in the assay with U251 CNS; 81.7% with PC-3 prostate. Besides, the growth is 104% in the assay with SK-MEL-5 melanoma; 96.5% in the assay on UACC-62 melanoma; 99% in the assay with LOX IMVI melanoma; 84.3% with SK-MEL-28 melanoma; 85.3% in the assay on SK-MEL-2 melanoma; 92.6% with EKVX NSCLC. The growth in the assay on SN12C renal was 104%; in the assay with UO-31 renal, 90%; in the assay with TK-10 renal it was 79.4%; with ACHN renal it was 105%; with CAKI-1 renal, 92.4%; in the assay with A498 renal, 126%. Also, the growth in the assay on CCRF-CEM leukemia is 105%; with MOLT-4 leukemia, 113%.

Take `O=C(/C=C/C12c3ccccc3C(c3ccccc31)C1C(=O)NC(=O)C12)c1ccc(Cl)cc1Cl` (stereo not given): the growth in the assay with HCT-15 colon was 11%; with HT29 colon it was 1.07% (active); with SNB-75 CNS, 25.1%; with SNB-19 CNS, 27%; in the assay on U251 CNS, 7.87% (active); in the assay with PC-3 prostate, 15.6%. For the same compound, the growth was 36.8% with SK-MEL-5 melanoma; 12.5% in the assay on UACC-62 melanoma; -25.6% (active) with LOX IMVI melanoma; 4.9% (active) in the assay on SK-MEL-28 melanoma; -2.62% (active) in the assay with SK-MEL-2 melanoma; 36.4% in the assay on EKVX NSCLC. The growth in the assay with SN12C renal is 9.38% (active); with UO-31 renal it was 32.4%; with TK-10 renal it was 22.4%; in the assay on ACHN renal, 28.2%; in the assay on CAKI-1 renal, 25.5%; with A498 renal, 35.7%. Moreover, the growth is -8.25% (active) in the assay with CCRF-CEM leukemia and -0.49% (active) in the assay on MOLT-4 leukemia.

On to `O=CN1N=C(c2cccc(Nc3ccnc4cc(Cl)ccc34)c2)CC1c1ccc(Cl)cc1` (stereo not given), for which the growth is 29.5% in the assay on HCT-15 colon; -24.8% (active) in the assay on HT29 colon; -17.4% (active) in the assay with SNB-75 CNS; 49% in the assay on SNB-19 CNS; 18.9% in the assay on U251 CNS; 23.1% in the assay on PC-3 prostate. Moreover, the growth in the assay on SK-MEL-5 melanoma was 12.7%; with UACC-62 melanoma, 32.4%; in the assay with LOX IMVI melanoma, 24.2%; in the assay with SK-MEL-28 melanoma it was 52.7%; in the assay on SK-MEL-2 melanoma, 9.56% (active); with EKVX NSCLC, 49.1%. For the same compound, the growth in the assay with SN12C renal is 34.1%; in the assay on UO-31 renal, 22.7%; in the assay on TK-10 renal, 45%; with ACHN renal, 45.5%; in the assay with CAKI-1 renal, 18.8%; with A498 renal it was 11.4%. The figures for the growth with CCRF-CEM leukemia and in the assay with MOLT-4 leukemia were 12.2% and 13.7%, respectively.

As to `NC(=O)c1ccccc1OCC(=O)Nc1ccc(Cl)c(Cl)c1`, the growth was 102% in the assay on HCT-15 colon; 113% with HT29 colon; 83.3% in the assay on SNB-75 CNS; 93.2% in the assay with SNB-19 CNS; 97.3% with U251 CNS; 106% in the assay with PC-3 prostate. Also, the growth in the assay with SK-MEL-5 melanoma is 99.9%; in the assay with UACC-62 melanoma it was 83.3%; in the assay on LOX IMVI melanoma, 108%; in the assay on SK-MEL-28 melanoma, 107%; with SK-MEL-2 melanoma, 107%; in the assay on EKVX NSCLC it was 92.2%. Further, the growth is 101% in the assay on SN12C renal; 84.1% with UO-31 renal; 143% with TK-10 renal; 89.3% with ACHN renal; 70.6% in the assay with CAKI-1 renal; 93.7% with A498 renal. Besides, the results for the growth in the assay on CCRF-CEM leukemia and in the assay on MOLT-4 leukemia were 92.3% and 89%, respectively.
